Measurements from PubChem BioAssay (EPA / NIEHS).
Results filed as inconclusive are left out. The source made the active and inactive calls. How the source made its calls, unless noted: active means hit-call score of the fitted dose curve at least 0.9, where 1 is the maximum; inactive means score below 0.9.

What was measured:
[1] = read-out: Monokine induced gamma interferon (MIG), CXCL9 (gene 4283); assay: BSK_3C_MIG: BioMAP Diversity Plus: 3C Assay for Monokine induced gamma interferon (MIG) Biomarker Activity (AID 2283021); conditions: primary human endothelial cells (HUVEC); actives raise or lower the signal
Summary of the method: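 Read-out is ELISA detection of MIG on human umbilical vein endothelial cells, taken 24 h after dosing. Gain or loss of signal was scored relative to DMSO controls using bidirectional curve fitting.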

[2] = BSK_3C_SRB: Viability Assessment in the BioMAP Diversity Plus: 3C Assay (AID 2283023); conditions: primary human endothelial cells (HUVEC);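 further: fitted both ways against DMSO so a hit may be signal rise or drop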
Summary of the method: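 Primary human umbilical vein endothelial cells in the 3C system were read 24 h after compound dosing. Total protein was stained with 0.1% sulforhodamine B after 10% TCA fixation and read at 560 nm, with bidirectional fitting against DMSO as baseline.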

[3] = read-out: Matrix Metallopeptidase 1 (MMP1), MMP1 (gene 4312); assay: BSK_BE3C_MMP1: BioMAP Diversity Plus: BE3C Assay for Matrix Metallopeptidase 1 (MMP1) Biomarker Activity (AID 2283024); conditions: primary human bronchial epithelial cells; actives raise or lower the signal
Summary of the method: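 Human bronchial epithelial cells (BE3C system) exposed to compound for 24 h; MMP1 then quantified by ELISA. Activity was fitted in both directions relative to DMSO.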

[4] = BSK_3C_Vis: BioMAP Diversity Plus: 3C Assay for Morphology Visualization (AID 2283025); conditions: primary human endothelial cells (HUVEC);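 further: fitted both ways so gain or loss versus DMSO counts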;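 on AC50: light microscopy image of cell morphology used as background control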
Summary of the method: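 Chemicals were added to primary human umbilical vein endothelium, cells were incubated 24 h, and morphology was then visualized by light microscopy. Gain or loss of signal was fitted bidirectionally relative to DMSO.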

[5] = read-out: Pselectin, SELP (gene 6403); assay: BSK_4H_Pselectin: BioMAP Diversity Plus: 4H Assay for Pselectin Biomarker Activity (AID 2283026); conditions: primary human endothelial cells (HUVEC); actives raise or lower the signal
Summary of the method: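 ELISA read-out of P-selectin on human umbilical vein endothelium after 24 h of dosing. Values derive from bidirectional fitting relative to DMSO. Parallel SRB protein staining flagged overt cytotoxicity.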

[6] = BSK_4H_SRB: Viability Assessment in the BioMAP Diversity Plus: 4H Assay (AID 2283027); conditions: primary human endothelial cells (HUVEC);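 further: cells exposed to compound for 24 h before staining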;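 on AC50: curves fitted both ways versus DMSO so AC50 may be loss or gain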
Summary of the method: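 Human umbilical vein endothelial cells were dosed with chemical and, after 24 h, fixed with 10% TCA, stained with 0.1% sulforhodamine B, and read at 560 nm to give total protein as a cytotoxicity measure. Bidirectional fitting relative to DMSO control.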

[7] = BSK_BE3C_SRB: Viability Assessment in the BioMAP Diversity Plus: BE3C Assay (AID 2283028); conditions: primary human bronchial epithelial cells
Summary of the method: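 Human primary bronchial epithelial cells were exposed to test chemicals for 24 h. Total protein in parallel cultures was then measured by staining with 0.1% sulforhodamine B after 10% TCA fixation, with absorbance read at 560 nm. Activity was fitted bidirectionally against DMSO.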

[8] = read-out: Thrombomodulin, THBD (gene 7056); assay: BSK_3C_Thrombomodulin: BioMAP Diversity Plus: 3C Assay for Thrombomodulin Biomarker Activity (AID 2283029); conditions: primary human endothelial cells (HUVEC); actives raise or lower the signal
Summary of the method: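 Read-out is ELISA of thrombomodulin on human umbilical vein endothelium 24 h after chemical dosing. Gain or loss of signal is scored relative to DMSO. Overt cytotoxicity is checked in parallel cultures by sulforhodamine B staining.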

[9] = read-out: Urokinase-type plasminogen activator receptor (uPAR), PLAUR (gene 5329); assay: BSK_4H_uPAR: BioMAP Diversity Plus: 4H Assay for Urokinase-type plasminogen activator receptor (uPAR) Biomarker Activity (AID 2283030); conditions: primary human endothelial cells (HUVEC); actives raise or lower the signal
Summary of the method: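 Primary human umbilical vein endothelial cells were exposed to chemical for 24 h before cell-surface uPAR was quantified by ELISA. Activity was fitted bidirectionally against the DMSO negative control baseline.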

[10] = read-out: Vascular endothelial growth factor receptor 2 (Homo sapiens) (UniProt P35968); assay: BSK_4H_VEGFRII: BioMAP Diversity Plus: 4H Assay for Vascular endothelial growth factor receptor 2 (VEGFR2) Biomarker Activity (AID 2283031); conditions: primary human endothelial cells (HUVEC); actives raise or lower the signal
Summary of the method: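 Primary human umbilical vein endothelial cells in the BioMAP 4H system were dosed with test chemical, and 24 h later VEGFRII was measured by ELISA. Activity was fitted bidirectionally against DMSO as negative control and baseline.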

[11] = read-out: Human Leukocyte Antigen - DR isotype (HLADR), HLA-DRA (gene 3122); assay: BSK_BE3C_HLADR: BioMAP Diversity Plus: BE3C Assay for Human Leukocyte Antigen - DR isotype (HLADR) Biomarker Activity (AID 2283032); conditions: primary human bronchial epithelial cells; actives raise or lower the signal
Summary of the method: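 ELISA read-out of HLA-DR on human lung bronchial epithelial primary cells, measured 24 h post-dosing. Both increases and decreases were scored relative to DMSO vehicle.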

[12] = read-out: Vascular cell adhesion molecule 1 (VCAM1), VCAM1 (gene 7412); assay: BSK_4H_VCAM1: BioMAP Diversity Plus: 4H Assay for Vascular cell adhesion molecule 1 (VCAM1) Biomarker Activity (AID 2283033); conditions: primary human endothelial cells (HUVEC); actives raise or lower the signal
Summary of the method: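 ELISA read-out of VCAM-1 on human umbilical vein endothelium 24 hours after chemical dosing; gain or loss of signal was fitted relative to DMSO, with sulforhodamine B staining of parallel cultures flagging overt cytotoxicity.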

[13] = read-out: Interferon-gamma inducible Protein 10 (IP10), CXCL10 (gene 3627); assay: BSK_BE3C_IP10: BioMAP Diversity Plus: BE3C Assay for Interferon-gamma inducible Protein 10 (IP10) Biomarker Activity (AID 2283034); conditions: primary human bronchial epithelial cells; actives raise or lower the signal
Summary of the method: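 Chemical is dosed onto human lung bronchial epithelial primary cells, cultures are incubated 24 h, and IP-10 is then quantified by ELISA. Gain or loss of signal is fitted in both directions relative to DMSO.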

[14] = read-out: Transforming growth factor beta 1 (TGFb1), TGFB1 (gene 7040); assay: BSK_BE3C_TGFb1: BioMAP Diversity Plus: BE3C Assay for Transforming growth factor beta 1 (TGFb1) Biomarker Activity (AID 2283036;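 further: TGF-b1 protein level measured by ELISA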); conditions: primary human bronchial epithelial cells; actives raise or lower the signal
Summary of the method: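 Primary human lung bronchial epithelial cells; compound exposure 24 h; TGF-b1 by ELISA; bidirectional fit, DMSO baseline. Parallel SRB total-protein staining for cytotoxicity.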

[15] = read-out: Plasminogen activator inhibitor-1 (PAI1), SERPINE1 (gene 5054); assay: BSK_BE3C_PAI1: BioMAP Diversity Plus: BE3C Assay for Plasminogen activator inhibitor-1 (PAI1) Biomarker Activity (AID 2283037); conditions: primary human bronchial epithelial cells; actives raise or lower the signal
Summary of the method: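 Primary human lung bronchial epithelial cells; chemical dosing; 24 h; PAI-1 measured by ELISA; bidirectional fit referenced to DMSO as negative control.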

[16] = read-out: urokinase plasminogen activator (uPA), PLAU (gene 5328); assay: BSK_BE3C_uPA: BioMAP Diversity Plus: BE3C Assay for urokinase plasminogen activator (uPA) Biomarker Activity (AID 2283038); conditions: primary human bronchial epithelial cells; actives raise or lower the signal;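 further: uPA protein level quantified by ELISA in cell cultures; uPA read one day after compound addition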
Summary of the method: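 Human primary bronchial epithelial cells were exposed to chemical for 24 h, then uPA levels were measured by ELISA. Responses were fitted bidirectionally against DMSO as negative control and baseline. Parallel SRB staining of total protein gauged overt cytotoxicity.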

[17] = read-out: Urokinase-type plasminogen activator receptor (uPAR), PLAUR (gene 5329); assay: BSK_BE3C_uPAR: BioMAP Diversity Plus: BE3C Assay for Urokinase-type plasminogen activator receptor (uPAR) Biomarker Activity (AID 2283039); conditions: primary human bronchial epithelial cells; actives raise or lower the signal;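 further: cells exposed to compound for one day before measurement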
Summary of the method: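 Human bronchial epithelial primary cells; chemical exposure 24 h; uPAR by ELISA; bidirectional fit vs DMSO control.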

[18] = molecular target: human Vitamin D Receptor (VDR), VDR (gene 7421) (UniProt P11473); assay: ATG_VDR_TRANS: Attagene TRANS-FACTORIAL HepG2 Assay for human Vitamin D Receptor (VDR) (AID 2283022; active means hit-call score of the fitted dose curve at least 0.9, where 1 is the maximum)
Summary of the method: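 HepG2 cells were transiently transfected with multiple GAL4-UAS reporter units, so signal reflects exogenous chimeric receptor-Gal4 activity. After 24 h compound exposure, reporter mRNA was measured by RT-PCR, fluorescent labelling and capillary electrophoresis, fitted for gain of signal versus DMSO.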

[19] = read-out: Monokine induced gamma interferon (MIG), CXCL9 (gene 4283); assay: BSK_BE3C_MIG: BioMAP Diversity Plus: BE3C Assay for Monokine induced gamma interferon (MIG) Biomarker Activity (AID 2283035); conditions: primary human bronchial epithelial cells; actives raise or lower the signal;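 further: MIG protein measured by ELISA in BE3C cultures after 24 h of dosing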
Summary of the method: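 ELISA read-out of MIG in human lung bronchial epithelial primary cultures, 24 h post-dosing. Bidirectional curve fit vs DMSO baseline.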

Measured: AC50

human Vitamin D Receptor (VDR), VDR (gene 7421), sequence (P11473 whole entry, looked up, the tested form may be a part): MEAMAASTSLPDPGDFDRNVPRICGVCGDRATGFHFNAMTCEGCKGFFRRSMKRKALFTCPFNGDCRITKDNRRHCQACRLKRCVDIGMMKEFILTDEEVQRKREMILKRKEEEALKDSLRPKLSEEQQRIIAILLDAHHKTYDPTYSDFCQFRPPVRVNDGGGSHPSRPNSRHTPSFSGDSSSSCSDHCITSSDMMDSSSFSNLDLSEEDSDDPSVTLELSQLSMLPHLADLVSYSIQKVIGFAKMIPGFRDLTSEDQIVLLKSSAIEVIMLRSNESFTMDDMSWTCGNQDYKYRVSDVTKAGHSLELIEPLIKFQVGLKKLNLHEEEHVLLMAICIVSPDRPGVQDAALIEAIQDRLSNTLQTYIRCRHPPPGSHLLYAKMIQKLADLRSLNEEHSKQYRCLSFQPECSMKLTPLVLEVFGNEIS

Oc1ccc2c(c1)OC[C@@H](N1CCC(O)(c3ccc(F)cc3)CC1)[C@H]2O
not listed: [18] | [19]
inactive: all other assays above

O=c1c(O)c(-c2ccc(O)c(O)c2)oc2cc(O)cc(O)c12
inactive: [1] | [8] | [14] | [15] | [16] | [17]
active: [2] 15.3 µM | [4] 37.5 µM | [5] 16.6 µM | [6] 30.1 µM | [9] 33.6 µM | [11] 20 µM | [12] 26.9 µM

COCCOC[C@H](CC1(C(=O)NC2CCC(C(=O)O)CC2)CCCC1)C(=O)Oc1ccc2c(c1)CCC2 (stereo not given in full)
not listed: [3] | [13] | [19]
inactive: all other assays above

C=CCc1ccc(O)c(OC)c1
not listed: [3] | [18] | [19]
inactive: all other assays above

NS(=O)(=O)c1cc2c(cc1Cl)NCNS2(=O)=O
not listed: [3] | [13]
inactive: all other assays above

CC1(C)NC(=O)NC1=O
not listed: [3]
inactive: all other assays above

CCCCc1ccc2c(n1)[C@@H](c1ccc(OC)cc1C[C@H](C)C(=O)O)[C@H](C(=O)O)[C@H]2c1ccc2c(c1)OCO2
not listed: [18]
inactive: all other assays above

FC(F)(F)C(F)(F)C(F)(F)C(F)(F)C(F)(F)C(F)(F)CCI
not listed: [3] | [7] | [13] | [18]
inactive: all other assays above
